Test results taken from ChEMBL document CHEMBL4888484, “Replenishing the malaria drug discovery pipeline: Screening and hit evaluation of the MMV Hit Generation Library 1 (HGL1) against asexual blood stage Plasmodium falciparum ,using a nano luciferase reporter read-out” (2022).
Hit rate of the full screen: of about 4,800 compounds, about 420 (8.8%) showed an effect of 50% or more. This is one part of a sample in which strong results are shown more often than they occur.

system: Plasmodium falciparum; test: Confirmatory screen in NF54 nanoGlo assay, in single point, at 2uM, 72h; format: functional, Erythrocyte; settings: timepoint 72 hour

In order of falling “% Inhibition” value:
1. Cc1ccc(O)c(CNCC2(c3ccccc3Cl)CCOCC2)n1  99%
2. COc1ccc2nc(O)c(C(=O)Nc3ccc4c(c3F)CCNC4)cc2c1  99%
3. CCOc1ccc(C2c3[nH]c4ccccc4c3C[C@H]3C(=O)N(C4CCN(Cc5ccccc5)CC4)CC(=O)N23)cc1OC (stereo partly specified)  80%
4. COc1nc(NC2CCS(=O)(=O)CC2)ncc1F  75%
5. COc1ccc(C(=O)CN2C=CCC=C2c2nc(-c3ccc(Cl)cc3)cs2)cc1  72%
6. CCOC1CC(NC2CC(c3ccc(F)cc3)C2)C12CCC2 (stereo unspecified)  67%
7. O=C(N[C@@H](Cn1nccn1)c1ccccc1)c1cc(Br)ccc1Cl  65%
8. Nc1c(-c2nc3ccccc3[nH]2)c2nc3ccccc3nc2n1Cc1ccccc1F  64%
9. Cc1cccc(CN2CCC[C@H](C(=O)c3ccc4c5c(cccc35)CC4)C2)n1  63%
10. CC(C)(C)n1nc2nc(NCCN3CCCCC3)nc(-c3ccc(F)c(Cl)c3)c2c1N  62%
11. COc1ccc(CNC(=O)c2ccc(N3C(=O)[C@@H]4Cc5c([nH]c6ccccc56)C(c5cccc(OC)c5)N4C3=O)cc2)cc1 (stereo partly specified)  49%
12. COc1ccc(C2=CN(CC(=O)c3ccc(Cl)cc3)C3=CCCCCN23)cc1  47%
13. O=C(CN1C=CCC=C1c1nc(-c2ccc(Br)cc2)cs1)c1ccccc1  35%
14. CCOC(=O)c1cc(F)cc(S(=O)(=O)Nc2ccnc3ncnn23)c1  34%
15. COc1ccccc1C1c2[nH]c3ccccc3c2C[C@H]2C(=O)N(CC(O)c3ccccc3)CC(=O)N12 (stereo partly specified)  33%
16. CN1CCN([C@H]2CCN(c3ccnc4ccc(Cl)cc34)C[C@H]2CCCO)CC1  26%
17. COc1ccccc1CN1COc2cc3c(cc2C1)OCO3  22%
18. O=C(NCCN1CCCC1)c1ccc2nc(-c3ccc(Cl)cc3)cn2c1  18%
19. O=c1[nH]nc(-c2ccc3ccccc3c2)c2conc12  18%
20. Oc1ccc2cc(CN3CCC[C@H](CN4CCCC4)C3)ccc2c1  17%
21. Cc1ccc(NC(=O)Nc2cccc(-c3ccc(N4CCN(C)CC4)nn3)c2)cc1C  10%
22. Cc1nn(C)c(Oc2cccc(F)c2)c1NC(=O)CC(C)C  8%
23. CCCC[C@H](CC)C(=O)Nc1ccccc1C  7%
24. Cc1ccc(CC(=O)N2C[C@H](c3ccccc3)C(c3ccc(Cl)cc3)=N2)cc1  6%
25. CCc1nnc(COC(=O)c2csc(NC)n2)o1  6%
26. CC1(C)NC(=O)CC[C@@H]1NC1CC(c2cccc(F)c2)C1 (stereo partly specified)  5%
27. COc1ccc(F)c(NC(=O)N(CCO)C(C)C)c1  5%
28. O=C(N[C@H](c1ccccc1)C1CC1)N1CCN(S(=O)(=O)c2cccc(F)c2)CC1  4%
29. COc1ccc(S(=O)(=O)Nc2c(C)ccc3nsnc23)cc1OC  4%
30. O=C(Nc1ccc2c(c1)c1cc(Br)ccc1n2Cc1ccccc1)c1ccccc1  4%
31. CC(C)(NCCc1c[nH]c2ccccc12)c1nnnn1Cc1cccnc1  3%
32. Cc1ncc(C(=O)Nc2cc3c(=O)[nH]cnc3cc2F)c(C2CC2)n1  3%
33. CCOc1ccccc1C(=O)Nc1c(-n2cnnc2)nn(C)c1C  2%
34. N#Cc1ccc(C(=O)N[C@H]2CCCc3c2cnn3-c2ccccn2)cc1  2%
35. CN(C(=O)c1ccc(OCC(F)(F)F)nc1)C1(C#N)CCC1  2%
36. O=C(NC(Cn1ccccc1=O)c1ccccc1)C1CCOC1 (stereo unspecified)  2%
37. CCN(CC)S(=O)(=O)c1ccc2c(c1)CCCN2C(=O)c1ccc2ccccc2c1  1%
38. Cc1cccc(NC(=O)N2CCCCCC2)n1  1%
39. Cc1csc(NC(=O)[C@]2(C)Oc3ccccc3NC2=O)n1  0%
40. Cc1cc2c(cc1C)[C@H](C(=O)Nc1cc(C(N)=O)ccc1Cl)CO2  -1%
41. COc1ccnc(CN2CC[C@](C)(O)[C@H](O)C2)c1  -2%
42. CCn1nc(C)c(CN(C)C(=O)c2nn3cccnc3c2Cl)c1C  -2%
43. Cc1ccc(CNCCC2=CCCCC2)cc1  -2%
44. CCC[C@]1(C)NC(=O)N(c2csc(-c3ccccc3)n2)C1=O  -3%
45. COCCN(CC1CN(Cc2ccccn2)CC1c1cccc(F)c1)C(=O)COC (stereo unspecified)  -3%
46. CCCNC(=O)CNC(=NC1CC1)NCc1ccccc1C  -3%
47. N[C@H]1COc2ccc(Br)cc2C1=O  -3%
48. COCc1cc(F)ccc1NC(=O)NC1CCN(c2cc(C)nc(C)n2)CC1  -5%
49. C[C@H](C(=O)NCc1cc(F)cc(F)c1)C1CCOCC1  -5%
50. CC(C)CCNC(=O)c1cnn2c3c(cnc12)CCCC3  -6%
51. Cc1ccc(O)c(CNc2ccc3c(c2)OCC3(C)C)n1  -7%
52. Cc1cccc(Nc2nc(-c3cnc(N4CCN(C)CC4)nc3C)cc(=O)[nH]2)c1  -7%
53. COc1ccc(NC(=O)CN2N=C(C(=O)Nc3ccc(F)cc3)CCC2=O)cc1  -7%
54. COC[C@H](NC(=O)c1cccc(F)c1Cl)C(N)=O  -8%
55. Cc1ccc(Cn2ccn3nc(-c4ccc5c(c4)OCO5)cc3c2=O)cc1C  -9%
56. O=C(NCCc1nnc[nH]1)C1(Cc2ccccc2)CC2CCC1C2 (stereo unspecified)  -9%
57. CC(NCCn1cccn1)C(=O)N1c2ccccc2CC1C (stereo unspecified)  -10%
58. O=C(C[C@@]1(O)C(=O)N(Cc2ccc(Cl)cc2Cl)c2ccccc21)c1ccccn1  -10%
59. Cc1c(NC(=O)CCc2ccsc2)nnn1Cc1ccccc1F  -10%
60. CCn1nc(C(=O)N(C2CCCCC2)C2CC2)c2ccccc2c1=O  -10%
61. Cc1cc2nnc(-c3nc4ccccc4[nH]3)c(N)n2n1  -10%
62. COCc1cc(=O)n(CC(=O)NCc2ccccc2Cl)c(N2CCCC2)n1  -11%
63. Cn1ccc(NC(=O)c2n[nH]c3ccccc23)n1  -12%
64. O=C(Cc1ccccc1)Nc1cccc2c1C(=O)N(c1ccccc1)C2=O  -14%
65. COc1ccccc1N1CCN(c2nc(Nc3ccc(F)cc3)c3nc[nH]c3n2)CC1  -18%
66. O=C(Nc1ccc(-n2cncn2)cn1)c1cscn1  -18%
